From PubChem BioAssay (Tox21) come the findings set out here.

Assay [1] can be described thus: A CellTox Green Cytotoxicity Assay to monitor cytotoxicity in HEK293 cells - 40 hour (AID 1224871). Also: nearly all actives have a fitted effect of over 45% in size. Also: potency is read from the fitted curve at half-maximal effect. The procedure, abridged:
(§1)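 HEK293 cells, 600/well, were preincubated 5 hours and then exposed to compounds at 37 C for up to 40 hours. A cell-impermeant cyanine dye staining dead-cell DNA was read by fluorescence at 0, 8, 16, 24, 32 and 40 h time points.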

A short description of assay [2]: qHTS RealTime-Glo MT Cell Viability Assay in HEK293 cells - 16 hour (AID 1224872). Also: nearly all actives have a fitted effect of over 50% in size. Also: potency is read from the fitted curve at half-maximal effect. The procedure, abridged: (§2)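 HEK293 cells seeded with NanoLuc/prosubstrate reagent, rested 5 h at 37 C, then dosed and kept at 37 C up to 40 h. Nonlytic real-time luminescence from viable cells read at 0, 8, 16, 24, 32 and 40 h.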
(In general: qHTS replaces the single test concentration by a dilution series.)

Assay [3] is described as follows: qHTS RealTime-Glo MT Cell Viability Assay in HepG2 cells - 8 hour (AID 1224873). Also: nearly all actives have a fitted effect of over 55% in size. The procedure, abridged:
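Real-time viability: cells seeded at 600 per well together with NanoLuc and cell-permeant prosubstrate, compounds added after 5 h incubation. Luminescence tracked at 0, 8, 16, 24, 32 and 40 h of exposure.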

Assay [4] is described as follows: qHTS RealTime-Glo MT Cell Viability Assay in HEK293 cells - 40 hour (AID 1224874). Also: nearly all actives have a fitted effect of over 50% in size. Also: potency is read from the fitted curve at half-maximal effect. To be noted: RealTime-Glo luminescence; max response: active compounds read low. In short, it runs like this: (§3)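 600 cells/well were plated with the nonlytic NanoLuc/prosubstrate reagent, pre-incubated 5 h, then given 23 nL of compound in DMSO. Incubation at 37 C for 40 h, with luminescence from viable-cell-reduced substrate read repeatedly from 0 h.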

Assay [5] in a line: A CellTox Green Cytotoxicity Assay to monitor cytotoxicity in HEK293 cells - 24 hour (AID 1224875). Also: nearly all actives have a fitted effect of over 45% in size. Also: potency is read from the fitted curve at half-maximal effect. In short, it runs like this: as §1
Assay [6] can be described thus: A CellTox Green Cytotoxicity Assay to monitor cytotoxicity in HepG2 cells - 16 hour (AID 1224876). Also: nearly all actives have a fitted effect of over 45% in size. Also: potency is read from the fitted curve at half-maximal effect. The procedure, abridged: (§4)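 HepG2 cells, 600/well, preincubated 5 h with CellTox Green dye, then exposed to Tox21 compounds in DMSO at 37 C for up to 40 h. Dead-cell DNA fluorescence read at the indicated time point.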
Assay [7] in a line: A CellTox Green Cytotoxicity Assay to monitor cytotoxicity in HepG2 cells - 24 hour (AID 1224878). Also: nearly all actives have a fitted effect of over 45% in size. Also: potency is read from the fitted curve at half-maximal effect. In short, it runs like this: as §4
A short description of assay [8]: qHTS RealTime-Glo MT Cell Viability Assay in HEK293 cells - 0 hour (AID 1224880). In short, it runs like this: as §3
A short description of assay [9]: A CellTox Green Cytotoxicity Assay to monitor cytotoxicity in HEK293 cells - 32 hour (AID 1224881). Also: nearly all actives have a fitted effect of over 40% in size. Also: potency is read from the fitted curve at half-maximal effect. In short, it runs like this:
as §1

Assay [10] is described as follows: A CellTox Green Cytotoxicity Assay to monitor cytotoxicity in HepG2 cells - 0 hour (AID 1224882). Also: nearly all actives have a fitted effect of over 35% in size. Also: potency is read from the fitted curve at half-maximal effect. In short, it runs like this:
as §4

Assay [11] can be described thus: A CellTox Green Cytotoxicity Assay to monitor cytotoxicity in HEK293 cells - 8 hour (AID 1224884). Also: nearly all actives have a fitted effect of over 35% in size. Also: potency is read from the fitted curve at half-maximal effect. In short, it runs like this:
as §1

Assay [12] is described as follows: qHTS RealTime-Glo MT Cell Viability Assay in HepG2 cells - 16 hour (AID 1224885). Also: nearly all actives have a fitted effect of over 50% in size. The procedure, abridged:
(§5)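 HepG2 cells (600/well) were dispensed with RealTime-Glo reagents, incubated 5 h at 37 °C, then treated with compounds in DMSO for up to 40 h. Nonlytic NanoLuc luminescence reflecting viable cells was read at each stated time point.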

The nature of assay [13]: qHTS RealTime-Glo MT Cell Viability Assay in HEK293 cells - 24 hour (AID 1224886). Also: nearly all actives have a fitted effect of over 50% in size. Also: potency is read from the fitted curve at half-maximal effect. In short, it runs like this:
as §2

Assay [14] can be described thus: A CellTox Green Cytotoxicity Assay to monitor cytotoxicity in HEK293 cells - 16 hour (AID 1224888). Also: nearly all actives have a fitted effect of over 35% in size. Also: potency is read from the fitted curve at half-maximal effect. The procedure, abridged:
as §1

The nature of assay [15]: qHTS RealTime-Glo MT Cell Viability Assay in HepG2 cells - 0 hour (AID 1224889). Also: nearly all actives have a fitted effect of over 50% in size. In short, it runs like this:
as §5

Assay [16] in a line: A CellTox Green Cytotoxicity Assay to monitor cytotoxicity in HepG2 cells - 8 hour (AID 1224890). Also: nearly all actives have a fitted effect of over 45% in size. Also: potency is read from the fitted curve at half-maximal effect. In short, it runs like this: as §4
Assay [17] in a line: qHTS RealTime-Glo MT Cell Viability Assay in HepG2 cells - 32 hour (AID 1224877). Also: nearly all actives have a fitted effect of over 55% in size. Also: potency is read from the fitted curve at half-maximal effect. In short, it runs like this:
as §5

Assay [18] is described as follows: A CellTox Green Cytotoxicity Assay to monitor cytotoxicity in HepG2 cells - 40 hour (AID 1224879). Also: nearly all actives have a fitted effect of over 40% in size. Also: potency is read from the fitted curve at half-maximal effect. In short, it runs like this: as §4
Assay [19] can be described thus: qHTS RealTime-Glo MT Cell Viability Assay in HEK293 cells - 8 hour (AID 1224887). Also: nearly all actives have a fitted effect of over 50% in size. Also: potency is read from the fitted curve at half-maximal effect. The procedure, abridged:
as §3

Assay [20] is described as follows: A CellTox Green Cytotoxicity Assay to monitor cytotoxicity in HepG2 cells - 32 hour (AID 1224883). Also: nearly all actives have a fitted effect of over 50% in size. Also: potency is read from the fitted curve at half-maximal effect. The procedure, abridged:
as §4

Unmarked numbers belong to inactive results. Results filed as inconclusive are left out. Active and inactive are the calls of the source. Calls follow the shape of the dose curve; as a rule, active = well fitted curve in the direction sought with a large enough effect in the repeat runs; inconclusive = weak or mixed curves; inactive = no such curve, though single readings can be large; an effect the other way counts as inactive or inconclusive.
% is scaled to controls: 0 for no effect and ±100 for the full control effect.

As to `Oc1ccc(CCNCCCCCCNCCc2ccccc2)cc1O`, the Potency result in assay [1], in assay [5], in [6], in assay [7], in assay [8] and in [9] was “inactive” each time. Further, the Potency result in [10], in assay [11], in [14], in [15] and in [16] was “inactive” each time. Further, the Potency in [2], in [4] and in assay [13] was 23.9 µM (active) throughout. The molecule was classed as inactive in [3] and in assay [12].
`OCCCO`: the Potency entry in assay [1], in [2], in assay [5], in [6], in assay [17] and in assay [7] was “inactive” throughout. In addition, the Potency entry in assay [18], in assay [8], in assay [9], in [10], in [11] and in assay [13] was “inactive” in each case. For the same molecule, the Potency result in assay [19], in assay [14] and in assay [16] was “inactive” in each case. Also, the molecule was called inactive in assay [3] and in assay [12]. The max response in assay [4] is 16.2%.
For the molecule `CC1(C)CC(O)CC(C)(C)N1[O]`, the Potency entry in assay [1], in assay [2], in [5], in assay [6], in [17] and in [7] was “inactive” throughout. Besides, the Potency result in [18], in [8], in [9], in assay [10], in assay [11] and in [13] was “inactive” in each case. Besides, the Potency entry in [19], in assay [15] and in assay [16] was “inactive” each time. Moreover, the molecule was called inactive in [3] and in [12]. The max response in [4] is 6.37%.
As for `Cc1cc(C)n(CO)n1`, the Potency entry in [1], in [2], in assay [5], in assay [6], in assay [17] and in assay [7] was “inactive” each time. Besides, the Potency entry in assay [18], in [8], in assay [9], in [10], in assay [11] and in [13] was “inactive” in each case. Besides, the Potency result in assay [19], in [15] and in assay [16] was “inactive” each time. For the same molecule, the molecule was classed as inactive in [3] and in [12]. In addition, in assay [4], the max response was 1.2%.
Turning to `CCCCCCCCCCCC(=O)OCC`, the Potency result in assay [1], in assay [2], in [5], in assay [6], in assay [17] and in assay [7] was “inactive” throughout. Besides, the Potency entry in assay [18], in assay [8], in [9], in assay [10], in [11] and in [13] was “inactive” each time. Besides, the Potency entry in assay [19], in assay [14] and in assay [16] was “inactive” throughout. Further, the result in assay [3] and in assay [12] was inactive. The max response in [4] was 3.23%.
With `Cc1nc2sccn2c(=O)c1CCN1CCC(=C(c2ccc(F)cc2)c2ccc(F)cc2)CC1`, the Potency result in assay [1], in assay [5], in assay [6], in assay [17], in assay [7] and in assay [18] was “inactive” each time. Also, the Potency result in assay [9], in [10], in assay [20], in [11], in assay [14] and in assay [15] was “inactive” in each case. In addition, the Potency result in [16] was “inactive”. Besides, the Potency in [2] was 3.01 µM (active); in assay [4], 4.25 µM (active); in assay [13] it was 3.38 µM (active); in [19], 3.01 µM (active). In addition, the outcome in assay [3] and in [12] was inactive.
Consider `CCCCCCCCOCCCN`, for which the Potency result in assay [1], in assay [2], in [5], in assay [6], in assay [17] and in assay [7] was “inactive” each time. Also, the Potency entry in assay [18], in assay [9], in assay [10], in assay [20], in assay [11] and in [13] was “inactive” each time. Moreover, the Potency entry in assay [19], in assay [14] and in assay [16] was “inactive” throughout. Moreover, the outcome in assay [3] and in [12] was inactive. Besides, in assay [4], the max response is 2.92%.
With `O=C(Nc1ccccc1)c1cc([N+](=O)[O-])ccc1Cl`, the Potency entry in [1], in [2], in assay [5], in assay [6], in assay [17] and in [7] was “inactive” each time. The Potency entry in assay [8], in assay [9], in assay [10], in assay [20], in assay [11] and in assay [13] was “inactive” in each case. The Potency result in assay [19], in assay [14], in [15] and in assay [16] was “inactive” in each case. For the same molecule, the result in assay [3] and in assay [12] was inactive. In assay [4], the max response is -23.2%.
Take `CCCN(C1CCN(C(=O)C2CCNCC2)CC1)[C@@H]1CCc2ccc(OC)cc2C1`: the result in assay [3] and in assay [12] was inactive. The Potency result in assay [17], in assay [8], in assay [10], in assay [19] and in assay [16] was “inactive” throughout.
In the case of `CC(C)(C)NCC(O)COc1ccc(NC(=O)NC2CCCCC2)cc1` (stereo not given), the Potency entry in [1], in [5], in assay [6], in [7], in [18] and in assay [9] was “inactive” throughout. Moreover, the Potency entry in assay [10], in assay [20], in assay [11] and in assay [16] was “inactive” in each case.
Turning to `NC(=O)c1ccccc1C(N)=O`, the Potency in assay [1] is 49.2 µM (active); in assay [4], 31 µM (active); in assay [5], 49.2 µM (active); in assay [6], 55.2 µM (active); in assay [7], 55.2 µM (active); in assay [18] it was 49.2 µM (active). Besides, the Potency in [9] was 49.2 µM (active); in assay [10], 49.2 µM (active); in assay [20], 55.2 µM (active); in assay [11] it was 49.2 µM (active); in assay [13] it was 34.8 µM (active); in [14], 49.2 µM (active). The Potency in [16] is 49.2 µM (active). Moreover, the call in [3] and in [12] was inactive. The Potency entry in assay [17], in [8] and in [15] was “inactive” throughout.
With `Oc1ccc(Oc2ccccc2)cc1`, the Potency in [2] is 14.7 µM (active); in [4] it was 14.7 µM (active); in assay [7] it was 36.9 µM (active); in assay [18], 36.9 µM (active); in assay [13], 16.5 µM (active); in assay [19], 16.5 µM (active). Moreover, the result in assay [3] and in assay [12] was inactive. The Potency result in assay [5], in assay [17], in assay [8], in [10], in assay [11] and in assay [14] was “inactive” in each case. Moreover, the Potency result in assay [15] was “inactive”.
Turning to `Cc1ccc(NC(=O)c2ccc(CN3CCN(C)CC3)cc2)cc1Nc1nccc(-c2cccnc2)n1`, the Potency result in assay [1], in [5], in assay [6], in [17], in [7] and in [8] was “inactive” each time. Further, the Potency result in [9], in [10], in assay [11], in [14], in assay [15] and in assay [16] was “inactive” throughout. For the same molecule, the call in [3] and in [12] was inactive. The Potency in assay [4] and in [13] was 21.3 µM (active) each time.
Take `CC(C)C[C@H](NC(=O)[C@H](Cc1ccccc1)NC(=O)c1cnccn1)B(O)O`: the Potency in assay [1] was 0.0379 µM (active); in assay [4], 0.0239 µM (active); in [6], 13.4 µM (active); in [17], 0.0301 µM (active); in [7], 0.0952 µM (active); in assay [18], 0.0151 µM (active). Besides, the Potency in assay [9] was 0.19 µM (active); in assay [20], 0.0239 µM (active); in assay [13], 0.0756 µM (active). The call in assay [3] was inactive. In addition, the Potency result in assay [5], in assay [8], in assay [10], in assay [11], in assay [19] and in assay [14] was “inactive” each time. Moreover, the Potency result in assay [15] and in assay [16] was “inactive” each time.
`S=c1[nH][nH]c(=S)s1`: the Potency result in assay [1], in assay [5], in assay [6], in [17], in assay [7] and in assay [18] was “inactive” each time. Besides, the Potency result in [8], in assay [9], in [10], in assay [20], in assay [11] and in assay [19] was “inactive” in each case. Moreover, the Potency result in [14], in assay [15] and in assay [16] was “inactive” each time. In addition, the outcome in [3] and in assay [12] was inactive.
